Drawing on PubChem BioAssay AID720488 (Milwaukee Institute for Drug Discovery, 2013), this text covers fluorescence interference ratio for 96 molecules.

Values joined by “and” are separate entries in the source; they are usually repeats but may differ in a detail not shown here. Equal entries are not always repeated. Among all 16,000 compounds or so, about 960 (6%) were called active. The list comes from a sample in which actives are over-represented; it also holds similar structures and randomly drawn compounds. A number with no mark means an inactive call.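 The calls were made as follows: active = compound fluorescence over control fluorescence at most 0.8, a quencher, or at least a set upper limit, an enhancer; inactive = ratio between 0.8 and the set upper limit.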

This experiment is described as follows: fluorescence interference in NS3h DNA assay – biochemical, ChemBridge library, Cy5 readout, artefact control for HCV NS3 helicase inhibitor project (AID 720488). The conditions noted are these: Cy5-dT15 DNA with NS3h, at 100 µM, actives lie on both sides, signal over control mean, under 1 quenches.
Regarding `COc1ccc(N2C(=O)C=CC2=O)c([N+](=O)[O-])c1`, the fluorescence interference ratio is 0.622 (active).
Take `O=C(/C=C\c1ccccc1)Nc1ccc(Br)cn1`: the fluorescence interference ratio is 0.948.
Consider `O=C(CCN1C(=O)/C(=C/c2cccs2)SC1=S)NC12CC3CC(CC(C3)C1)C2`, for which the fluorescence interference ratio was 0.998.
The result for `COCCOC(=O)c1c(C)oc2ccc(OCC(N)=O)cc12` reads 1.05; that for `COc1cc(C(=O)N2CCC(Cc3ccccc3)CC2)c([N+](=O)[O-])cc1OC`, 0.65 (active).
Consider `CN1C(=O)/C(=C\c2ccccc2OCCOc2ccc(Br)cc2)SC1=S`, for which the fluorescence interference ratio is 1.14.
For `C=CC[n+]1c(-c2ccc(OC)cc2)csc1Nc1cccc(C)c1C`, the fluorescence interference ratio was 1.2 (active).
Regarding `CCOc1ccc(C(=O)Nc2ccc(Cl)c(-c3nc4ncccc4o3)c2)cc1Cl`, the fluorescence interference ratio was 1.17.
The result for `CCC(=O)Nc1ccccc1C(=O)N1CCN(Cc2ccccc2)CC1` reads 0.994; that for `CS(=O)(=O)N(CC(=O)N1CCOCC1)c1ccccc1Cl`, 0.989.
In the case of `Cc1cc(OCC(=O)Nc2c(C)cccc2C)ccc1Cl`, the fluorescence interference ratio is 0.96.
On to `COc1cccc(C2C(C(=O)Nc3ccccc3)=C(C)N=c3s/c(=C\c4c[nH]c5ccccc45)c(=O)n32)c1` (stereo unspecified), for which the fluorescence interference ratio is 1.04.
Regarding `CCc1ccc(N2C(=O)/C(=C/c3cc(C)n(-c4cccnc4)c3C)C(=O)NC2=S)cc1`, the fluorescence interference ratio was 1.1.
As for `O=C(Nc1cc([N+](=O)[O-])ccc1O)c1ccc(C(=O)Nc2cc([N+](=O)[O-])ccc2O)cc1`, the fluorescence interference ratio is 1.24 (active).
The result for `CCCCOC(=O)CCN1C(=O)/C(=C/c2ccc3c(c2)OCO3)SC1=S` reads 0.998; that for `COc1ccc(C(=O)Nc2ccccc2)cc1NC(=O)C(C)Oc1ccccc1` (stereo unspecified), 0.898.
The result for `O=C(NC(=S)Nc1ccc(-c2nc3cc(Cl)ccc3o2)cc1)c1ccco1` reads 2.04 (active).
Regarding `CC(C)(C)c1ccccc1OCC(O)CN1CCCC1` (stereo unspecified), the fluorescence interference ratio was 1.05.
On to `COc1ccc(C2CC(c3ccc([N+](=O)[O-])cc3)=NN2)cc1` (stereo unspecified), for which the fluorescence interference ratio is 0.645 (active).
As to `COc1ccc(Br)cc1C(=O)Nc1ccc(F)c([N+](=O)[O-])c1`, the fluorescence interference ratio was 0.959.
With `Oc1cccc(Nc2nc(-c3ccc(Br)cc3)cs2)c1`, the fluorescence interference ratio is 0.941.
As for `CSc1ccccc1NC(=O)CSc1nc2ccccc2o1`, the fluorescence interference ratio is 0.737 (active).
Take `Cc1ccc(C2Nc3ccccc3C(=O)N2c2ccccc2)cc1` (stereo unspecified): the fluorescence interference ratio is 0.912.
Turning to `CCOc1cccc2c1NC(C)(C)c1sn(-c3ccccc3)c(=S)c1-2`, the fluorescence interference ratio was 0.947.
In the case of `CCC(=O)NC(N)=Nc1nc(C)c2cc(C)cc(C)c2n1`, the fluorescence interference ratio was 1.11.
`CCn1c(-c2ccc(OC)cc2)n[nH]c1=S`: the fluorescence interference ratio is 1 and 1.01.
Turning to `CCOC(=O)c1ccc(-n2c(C)cc(/C=N\n3cnnc3)c2C)cc1`, the fluorescence interference ratio was 1.03.
Turning to `O=C1OC(c2ccc(F)cc2)=N/C1=C\c1ccc2c(c1)OCO2`, the fluorescence interference ratio was 1.09.
Consider `O=C(Nc1ccc(Cl)cc1C(O)c1ccccc1)c1cnn2c1NC(c1ccccc1)CC2C(F)(F)F` (stereo unspecified), for which the fluorescence interference ratio is 0.956.
Take `O=C(NC(=S)Nc1ccc2oc(-c3ccc(Br)cc3)nc2c1)c1ccco1`: the fluorescence interference ratio was 1.09.
Take `COc1cc(C=C2C(=O)NC(=O)NC2=O)ccc1OCCOc1ccc([N+](=O)[O-])cc1`: the fluorescence interference ratio is 0.699 (active).
On to `COc1ccc(OC)c(N2C(=O)NC(=O)C(=Cc3ccc(C)o3)C2=O)c1`, for which the fluorescence interference ratio was 1.1.
Turning to `COc1ccccc1C(=O)N=Nc1c(O)n(C)c2ccccc12`, the fluorescence interference ratio was 1.03.
For the molecule `C/C(=N/NS(=O)(=O)c1ccccc1)c1cccc(Br)c1`, the fluorescence interference ratio was 1.04.
The result for `COc1cc(NC(=O)c2ccc(Br)cc2)cc([N+](=O)[O-])c1` reads 0.953; that for `O=C(/C=C/c1ccc(F)cc1)Nc1cccc(Cl)c1Cl`, 1.01.
Consider `O=C1NC(=Nc2cccc(O)c2)S/C1=C\c1cccc(O)c1`, for which the fluorescence interference ratio is 0.898.
Take `Cc1nn(-c2ccc(I)cc2)c(C)c1-c1cccc([N+](=O)[O-])c1`: the fluorescence interference ratio is 0.947.
As for `Cc1ccccc1CC1S/C(=N/N=C\c2ccc(N(C)C)cc2)NC1=O` (stereo unspecified), the fluorescence interference ratio was 0.981.
The result for `CC1=C(C(=O)OC(C)C)C(c2ccc(Cl)c(Cl)c2)N2C(=O)CCSC2=N1` (stereo unspecified) reads 0.92; that for `CN(C)/C=C(/Cl)C=C1C(=O)c2ccccc2C1=O`, 0.757 (active).
As for `COc1ccccc1/C=C1\SC(=S)N(CC(C)C)C1=O`, the fluorescence interference ratio was 0.946.
With `COc1ccc(Br)cc1C(=O)Nc1cccc(-c2nc3ccccc3[nH]2)c1` the figure was 0.978; with `CCOC(=O)c1ccc(NC(=O)CN(c2cccc([N+](=O)[O-])c2)S(=O)(=O)c2ccccc2)cc1`, 0.663 (active).
For `O=C1/C(=C\c2cccc(C(F)(F)F)c2)SC(=S)N1c1ccccc1`, the fluorescence interference ratio is 1.08.
In the case of `O=C(/C=N/O)NCCCNCc1ccccc1`, the fluorescence interference ratio is 1.03.
Regarding `CCOc1ccccc1NC(=O)Cc1ccccc1`, the fluorescence interference ratio was 1.03.
Regarding `CCOC(=O)c1ccc(NC2C=CS(=O)(=O)C2)cc1` (stereo unspecified), the fluorescence interference ratio was 0.986.
As for `COC(=O)c1ccc(COc2ccc3c4c(c(=O)oc3c2)CCC4)cc1`, the fluorescence interference ratio is 0.926.
Consider `O=C(Nc1ccc(Cl)c(Cl)c1)Nc1nnc(-c2ccc(Br)cc2)s1`, for which the fluorescence interference ratio was 1.03.
Take `Cc1ccc(NCC(O)COc2ccc(OCC(O)CNc3ccc(C)cc3C)cc2)c(C)c1` (stereo unspecified): the fluorescence interference ratio was 1.06.
With `CCOc1ccc(C(=O)Nc2cc3nn(-c4ccc(C)cc4)nc3cc2C)cc1[N+](=O)[O-]`, the fluorescence interference ratio was 1.04.
For the molecule `CC(=O)OC(OC(C)=O)c1ccc([N+](=O)[O-])s1`, the fluorescence interference ratio is 0.829.
As for `Cc1cc(C(=O)Nc2ccccc2C(=O)O)ccc1NC(=O)CC(C)C`, the fluorescence interference ratio is 1.04.
In the case of `COc1cc(CN2CCN(Cc3cccc(F)c3)CC2)cc(OC)c1OC`, the fluorescence interference ratio is 1.09.
Regarding `O=C(CCN1C(=O)/C(=C/c2ccccc2)SC1=S)Nc1cccc(Cl)c1`, the fluorescence interference ratio was 1.04.
In the case of `CCCOc1ccc(C(=O)Nc2ccc(-c3nc4ccccc4o3)c(O)c2)cc1`, the fluorescence interference ratio was 1.03.
Take `S=C1NC(c2ccccc2)=NCN1c1ccc(Br)cc1`: the fluorescence interference ratio was 0.684 (active).
For the molecule `COc1ccc(NC(=O)C(=O)NCc2ccccn2)c(OC)c1`, the fluorescence interference ratio was 1.03.
With `COc1ccc2occ(C(=O)c3ccc(N=C(C)N(C)C)cc3)c2c1` the figure was 1.07; with `COc1ccccc1OCC(=O)Nc1nc(-c2cccs2)c(NC(=O)c2ccccc2)s1`, 0.958.
With `COc1ccccc1CN1CCN(C(=O)c2ccc([N+](=O)[O-])cc2)CC1` the figure was 1.03; with `Cc1ccc(S(=O)(=O)N2CCN(Cc3ccc(F)cc3)CC2)cc1`, 0.977; with `O=C(NCc1cccs1)c1cc2n(n1)C(C(F)(F)F)CC(c1ccc(Cl)c(Cl)c1)N2` (stereo unspecified), 1.05.
In the case of `O=C1CC2c3ccccc3C1C1C(=O)N(c3ccc(Br)cc3)C(=O)C21` (stereo unspecified), the fluorescence interference ratio is 1.04.
As for `O=C(O)CC1S/C(=N\N=C/c2ccccc2O)N(c2ccc(O)cc2)C1=O` (stereo unspecified), the fluorescence interference ratio is 1.05.
As for `CCOC(=O)c1ccc(NC(=O)c2cc(OCC)cc(OCC)c2)cc1`, the fluorescence interference ratio is 1.01.
As for `O=C(c1ccc(Cl)cc1)N1N=C(c2ccc(F)cc2)CC1(O)C(F)(F)F` (stereo unspecified), the fluorescence interference ratio is 0.933.
Regarding `COc1cc(/C=C2/SC(=S)NC2=O)ccc1OCCOCCOc1ccc(C)cc1`, the fluorescence interference ratio was 0.925.
With `Cc1cccc(N2C(=O)S/C(=C/c3ccc(N(C)C)cc3)C2=O)c1` the figure was 0.733 (active); with `CP(=O)(c1ccc(C(N)=O)cc1)c1ccc(C(N)=O)cc1`, 1.06.
With `CCC(=O)Nc1ccc(-c2nc3ccccc3o2)cc1`, the fluorescence interference ratio is 0.946.
The result for `CCN1C(=O)/C(=C\c2ccc(OCc3ccccc3Cl)cc2)SC1=S` reads 0.997; that for `CCN(CC)c1ccc(NC(=O)/C(=C\c2ccccc2)NC(C)=O)cc1`, 1.28 (active).
Turning to `CCOc1cc(/C=C(\C#N)c2nc3ncc(Br)cc3[nH]2)ccc1O`, the fluorescence interference ratio is 0.791 (active).
For the molecule `Cc1ccc(-c2cc(NC(=O)c3cccs3)n[nH]2)cc1`, the fluorescence interference ratio is 0.923.
The result for `CC(=O)Nc1ccc(NC(=S)NC(=O)/C=C/c2ccccc2)cc1` reads 1.07; that for `CCc1ccc2oc(-c3ccc(NC(=O)c4ccccc4[N+](=O)[O-])cc3)nc2c1`, 0.659 (active); that for `O=C(NC(NC(=O)C(c1ccccc1)c1ccccc1)c1ccc(F)cc1)C(c1ccccc1)c1ccccc1`, 1.07.
As to `COc1ccc(C2CC(C(F)(F)F)n3nc(C(=O)N4CCN(c5ccc(F)cc5)CC4)c(Cl)c3N2)cc1` (stereo unspecified), the fluorescence interference ratio is 0.951.
Consider `COc1ccc(/C=C2\C(=O)NC(=S)N(c3ccc(Br)cc3)C2=O)cc1`, for which the fluorescence interference ratio is 1.05.
With `Cc1ccc(/C=C/C(=O)Nc2cccc([N+](=O)[O-])c2)o1` the figure was 0.895.
Turning to `Cc1cc(C(N)=O)c(-c2ccccc2)o1`, the fluorescence interference ratio was 1.04.
In the case of `Cc1ccc(N2C(=O)C3C4c5ccccc5C(C)(c5ccccc54)C3C2=O)cc1` (stereo unspecified), the fluorescence interference ratio was 0.929.
On to `COc1ccc(OC)c(S(=O)(=O)N2CCC(Cc3ccccc3)CC2)c1`, for which the fluorescence interference ratio is 0.968.
The result for `COc1ccc(Br)cc1/C=C1/SC(=S)N(c2cccc(C(F)(F)F)c2)C1=O` reads 0.773 (active); that for `CCN(CC)c1ccc(N2C(=O)/C(=C/c3ccc4c(c3)OCO4)SC2=S)cc1`, 1.12.
For the molecule `Cc1cc(C)c(NC(=O)C(=O)NCC(C)O)c(C)c1` (stereo unspecified), the fluorescence interference ratio is 1.01.
Regarding `Cc1cc(C(=O)N2CCN(c3cccc(Cl)c3)CC2)ccc1[N+](=O)[O-]`, the fluorescence interference ratio was 0.957.
Consider `CCOCCOCCC(C(=O)O)P(=O)(c1ccccc1)c1ccccc1` (stereo unspecified), for which the fluorescence interference ratio was 0.631 (active).
Turning to `O=C(Nc1ccc2oc(-c3cccc(Cl)c3Cl)nc2c1)c1ccccc1[N+](=O)[O-]`, the fluorescence interference ratio is 1.11.
With `O=C1c2ccccc2C(=O)c2c1cccc2N1CCN(CCO)CC1`, the fluorescence interference ratio is 1.22 (active).
The result for `CCOc1ccc(-n2c(O)c(C=C3C=CC=N3)c(=O)[nH]c2=O)cc1` reads 0.942.
Consider `COc1cc(/C=C2/C(=O)NC(=O)N(c3ccc(C)cc3)C2=O)ccc1OCCOc1ccc([N+](=O)[O-])cc1`, for which the fluorescence interference ratio is 0.823.
For the molecule `CCOC(=O)c1ccc(NC(=O)C(=O)NCc2ccc(C)cc2)cc1`, the fluorescence interference ratio was 1.
Consider `O=S(=O)(c1ccc(Br)c2ccccc12)N1CCOCC1`, for which the fluorescence interference ratio is 0.956.
